Source: PubChem BioAssay AID1159580 (chemical genetic matrix, 2015)
Hit rate of the full screen: of about 5,500 compounds, about 2,000 (36%) were called active. About 18% were inconclusive and are not listed. No stated cut-off is given here; in the data, active means normalized growth mostly below about 0.91 (no sharp cut-off); inconclusive means no clear call, values can overlap the other calls; inactive means mostly above about 0.92. The list shows a part of the results.

Assay: chemical genetic growth profiling, strain panel (AID 1159580);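 further: tested at 20 µM; growth read once vehicle control cultures reached saturation at 30 °C; 1 = growth at the plate median or of vehicle wells; lower values mean less growth of the strain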
Settings: growth OD

Measured: normalized growth

CC1(C)S[C@@H]2[C@H](NC(=O)Cc3ccccc3)C(=O)N2[C@H]1C(=O)O
inactive: S. cerevisiae deletion strains, locus YJR066W, strain TOR1, hits give low values 0.941 | S. cerevisiae deletion strains, locus YKL009W, strain mrt4, hits give low values 1 | S. cerevisiae deletion strains, locus YKL068W, hits give low values 1 | S. cerevisiae deletion strains, locus YKL085W, strain MDH1 (second series), hits give low values 1 | S. cerevisiae deletion strains, locus YKL085W, strain MDH1, hits give low values 1 | S. cerevisiae deletion strains, locus YKL160W, strain elf1, hits give low values 1.01 | S. cerevisiae deletion strains, locus YKL190W, strain CNB1, hits give low values 1.01 | S. cerevisiae deletion strains, locus YKR001C, strain vps1, hits give low values 1.01 | S. cerevisiae deletion strains, locus YKR026C, strain gcn3, hits give low values 1.03 | S. cerevisiae deletion strains, locus YKR091W, strain srl3, hits give low values 1.01 | S. cerevisiae deletion strains, locus YLL001W, strain dnm1, hits give low values 1.03 | S. cerevisiae deletion strains, locus YLL026W, hits give low values 1.02 | S. cerevisiae deletion strains, locus YLL041C, strain sdh2, hits give low values 1.01 | S. cerevisiae deletion strains, locus YLR027C, strain aat2, hits give low values 1.03 | S. cerevisiae deletion strains, locus YLR039C, strain RIC1, hits give low values 1.04 | S. cerevisiae deletion strains, locus YLR058C, strain SHM2, hits give low values 1 | S. cerevisiae deletion strains, locus YLR102C, strain apc9, hits give low values 1.02 | S. cerevisiae deletion strains, locus YLR113W, strain HOG1, hits give low values 0.986 | S. cerevisiae deletion strains, locus YLR221C, strain rsa3, hits give low values 1.03 | S. cerevisiae deletion strains, locus YLR258W, strain gsy2, hits give low values 1.03 | S. cerevisiae deletion strains, locus YLR262C, strain YPT6 (second series), hits give low values 1 | S. cerevisiae deletion strains, locus YLR262C, strain YPT6, hits give low values 1.02 | S. cerevisiae deletion strains, locus YLR268W, strain sec22, hits give low values 1.02 | S. cerevisiae deletion strains, locus YLR320W, strain mms22, hits give low values 1.04 | S. cerevisiae deletion strains, locus YLR330W, strain CHS5, hits give low values 1 | S. cerevisiae deletion strains, locus YLR342W, strain FKS1 (second series), hits give low values 1.01 | S. cerevisiae deletion strains, locus YLR342W, strain FKS1, hits give low values 1.03 | S. cerevisiae deletion strains, locus YLR357W, strain rsc2, hits give low values 1.03 | S. cerevisiae deletion strains, locus YLR370C, strain arc18, hits give low values 1.03 | S. cerevisiae deletion strains, locus YLR371W, strain rom2, hits give low values 1.02 | S. cerevisiae deletion strains, locus YLR384C, strain iki3, hits give low values 1.03 | S. cerevisiae deletion strains, locus YLR418C, strain cdc73, hits give low values 1.03 | S. cerevisiae deletion strains, locus YML016C, strain PPZ1, hits give low values 1.01 | S. cerevisiae deletion strains, locus YML032C, strain rad52, hits give low values 1.02 | S. cerevisiae deletion strains, locus YML120C, strain ndi1, hits give low values 1.04 | S. cerevisiae deletion strains, locus YML124C, strain tub3, hits give low values 1.02 | S. cerevisiae deletion strains, locus YMR058W, strain fet3, hits give low values 1.01 | S. cerevisiae deletion strains, locus YMR078C, strain ctf18, hits give low values 1.03 | S. cerevisiae deletion strains, locus YMR125W, strain sto1, hits give low values 1.06 | S. cerevisiae deletion strains, locus YMR129W, hits give low values 1.03 | S. cerevisiae deletion strains, locus YMR205C, strain PFK2, hits give low values 1.03 | S. cerevisiae deletion strains, locus YMR223W, strain ubp8, hits give low values 1.02 | S. cerevisiae deletion strains, locus YMR231W, strain pep5, hits give low values 1.03 | S. cerevisiae deletion strains, locus YMR263W, strain SAP30, hits give low values 1 | S. cerevisiae deletion strains, locus YMR307W, strain GAS1, hits give low values 1.01 | S. cerevisiae deletion strains, locus YNL067W, strain RPL9B, hits give low values 1 | S. cerevisiae deletion strains, locus YNL071W, strain lat1, hits give low values 1.02 | S. cerevisiae deletion strains, locus YNL128W, strain TEP1, hits give low values 1.01 | S. cerevisiae deletion strains, locus YNL183C, strain NPR1, hits give low values 0.944 | S. cerevisiae deletion strains, locus YNL209W, strain ssb2, hits give low values 1.02 | S. cerevisiae deletion strains, locus YNL233W, strain BNI4, hits give low values 0.999 | S. cerevisiae deletion strains, locus YNL248C, strain rpa49, hits give low values 1.03 | S. cerevisiae deletion strains, locus YNL250W, strain rad50, hits give low values 1.02 | S. cerevisiae deletion strains, locus YNL271C, strain bni1, hits give low values 1.02 | S. cerevisiae deletion strains, locus YNL298W, strain CLA4, hits give low values 1.01 | S. cerevisiae deletion strains, locus YNL307C, strain MCK1, hits give low values 1.03 | S. cerevisiae deletion strains, locus YNL322C, strain KRE1 (second series), hits give low values 1.04 | S. cerevisiae deletion strains, locus YNR049C, strain mso1, hits give low values 1.01 | S. cerevisiae deletion strains, locus YNR052C, strain pop2, hits give low values 1.02 | S. cerevisiae deletion strains, locus YOL006C, strain TOP1, hits give low values 1.02 | S. cerevisiae deletion strains, locus YOL012C, strain htz1 1.12 | S. cerevisiae deletion strains, locus YOL147C, strain pex11, hits give low values 1.02 | S. cerevisiae deletion strains, locus YOR001W, strain rrp6, hits give low values 1.04 | S. cerevisiae deletion strains, locus YOR061W, strain CKA2, hits give low values 1.01 | S. cerevisiae deletion strains, locus YOR069W, strain VPS5, hits give low values 0.998 | S. cerevisiae deletion strains, locus YOR070C, strain gyp1, hits give low values 1.03 | S. cerevisiae deletion strains, locus YOR080W, strain dia2, hits give low values 1.02 | S. cerevisiae deletion strains, locus YOR083W, strain WHI5, hits give low values 0.987 | S. cerevisiae deletion strains, locus YOR106W, strain vam3, hits give low values 1.03 | S. cerevisiae deletion strains, locus YOR136W, strain idh2, hits give low values 1.02 | S. cerevisiae deletion strains, locus YOR144C, strain elg1, hits give low values 1.02 | S. cerevisiae deletion strains, locus YOR184W, strain ser1, hits give low values 1.06 | S. cerevisiae deletion strains, locus YOR231W, strain MKK1, hits give low values 0.994 | S. cerevisiae deletion strains, locus YOR265W, strain rbl2, hits give low values 1.01 | S. cerevisiae deletion strains, locus YOR270C, strain vph1, hits give low values 1.13 | S. cerevisiae deletion strains, locus YOR290C, strain snf2, hits give low values 1.03 | S. cerevisiae deletion strains, locus YOR316C, strain cot1, hits give low values 1.02 | S. cerevisiae deletion strains, locus YPL051W, strain arl3, hits give low values 1.03 | S. cerevisiae deletion strains, locus YPL055C, strain LGE1, hits give low values 1.01 | S. cerevisiae deletion strains, locus YPL078C, strain atp4, hits give low values 1.03 | S. cerevisiae deletion strains, locus YPL106C, strain sse1, hits give low values 1.02 | S. cerevisiae deletion strains, locus YPL240C, strain hsp82, hits give low values 1.02 | S. cerevisiae deletion strains, locus YPL256C, strain CLN2, hits give low values 0.966 | S. cerevisiae deletion strains, locus YPR119W, strain clb2, hits give low values 1.03 | S. cerevisiae deletion strains, locus YPR141C, strain kar3, hits give low values 1.01 | S. cerevisiae deletion strains, locus YPR163C, strain tif3, hits give low values 1.03 | S. cerevisiae deletion strains, locus YPR167C, strain met16, hits give low values 1.02 | S. cerevisiae deletion strains, strain wtn01, hits give low values 1.01 | S. cerevisiae strains, strain wild type, hits give low values 1
